From PubChem BioAssay (NCI) come the findings set out here.

The panel holds about 83,000 compounds, 20% with a hit somewhere; the sample as a whole holds those more often.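 Interpretation: 100, growth as untreated; towards 0, rising growth inhibition; 0, no net growth; 0 to -100, cell death. Compounds scoring below 10 were considered active.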 Values without a mark were called inactive. Activity calls are given as the source filed them.

The subject of this assay is MDA-MB-468 breast. Description: NCI-60 one-dose screen, 48 h (100 = growth as untreated, 0 = no growth, -100 = all killed). The note with it: 10 µM unless noted.
Take `Cc1ccc2c(n1)C(=O)c1[nH]c3ccccc3c1C2=O`: the growth is -15.8% (active). In the case of `O=C1Nc2ccc(F)cc2/C1=C\C(=O)c1ccc(NS(=O)(=O)c2ccccc2)cc1`, the growth was 90.3%. On to `CC(C)(C)OC(=O)N[C@@H](Cc1ccccc1)C(=O)N(Cc1ccccc1)C1(C(=O)NCc2ccccc2)CCN(Cc2ccccc2)CC1`, for which the growth is 7.09% (active). On to `CC1=CC(C)=Nc2ccc(Cl)cc2N1`, for which the growth was 109%. For `CCCCCCCCCCCCCCCCS(=O)(=O)Nc1cc(C(=O)NN)cc(C(=O)NN)c1` the value was 45.2%; for `Cc1ccc(Sc2ccccc2N)cc1`, 81.2%; for `CCCCCCCCCOc1c(OC)cc(C2CC(=O)Nc3c2c(C)nn3-c2nc3ccccc3[nH]2)cc1OC` (configuration not stated), -55.6% (active).

As to `COc1cc(NC(=O)C#Cc2ccccc2)c(OC)cc1Cl`, the growth is 70.9%. For `CC[C@H](Nc1ncnc2nc[nH]c12)c1nc2cccc(NCc3ccc(C(=O)NO)o3)c2c(=O)n1-c1ccccc1`, the growth is 84.7%. As for `Nc1c(C(=O)Nc2cccc3ccccc23)sc2nc3c(cc12)CCCCC3`, the figure is 37.1%. For `COc1c(C)c2c(c(O)c1C/C=C(\C)CCC(=O)OCCN1CCOCC1)C(=O)OC2` the value was 32.6%. Consider `O=C1Nc2c(ccc(Cl)c2Cl)/C1=C/c1ccc([N+](=O)[O-])cc1`, for which the growth is 103%.
